Most compounds without a hit are left out; they make up all but 21% or so of the library.
NS1 function inh – blocks influenza NS1 protein function | Potency, µM (highest dose often 46.1 µM) | 270,000 tested, 0.4% active; calls by dose curve; note: actives are rising curves; nearly all actives have a fitted effect of over 50% in size
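S. cerevisiae expressing influenza A NS1, grown in glucose, washed, then diluted 1:100 into pH 6.0 -URA galactose medium with 23 nl compound. Growth recovery read as OD600; NS1-free strain serves as control.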
Pf growth 48h – P. falciparum growth inhibition at 48 hours (one generation) | 310,000 tested, 5.9% active | Potency, µM (doses to about 28.7 µM), hits mostly inhibitors | P. falciparum luciferase growth in erythrocytes, 48 h
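Luciferase-expressing parasites in RBCs, 2% Hct / 0.1% parasitemia final; RPMI 1640 + 0.5% Albumax; 37 C, 5% CO2, one generation; luminescence read-out, lower signal = inhibition.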
CHX counter – affects cycloheximide protein synthesis inhibition readout, counter-screen. cell reporter, cycloheximide protein synthesis inhibition counterscreen. max response, %. 300,000 tested, 12% active. AID 2314; in the data active = max response mostly above about 13%, no sharp cut-off; inactive = mostly below about 14%; note: read at 38.3 µM for the half of the compounds with a filed dose
Pf growth 96h – inhibits malaria parasite growth, 96 h; P. falciparum luciferase reporter growth, 96 h; Potency, µM (highest dose often 28.7 µM), most hits filed as inhibitors; 320,000 tested, 6.9% active
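Parasite growth measured via integrated firefly luciferase reporter in P. falciparum. Infected erythrocytes at 2% hematocrit, 0.05% parasitemia final were treated 96 hours at 37 C under 5% CO2, and luminescence was read.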
Shiga toxin inh – inhibitors of Shiga toxin in Vero cells; AID 2315; inhibition, % at 38.7 µM; Vero cells, Shiga toxin protein synthesis inhibition reporter; 290,000 tested, 9.2% active; in the data active = inhibition mostly above about 28%, no sharp cut-off; inactive = mostly below about 43%
Giardia FBPA inh – blocks Giardia fructose-bisphosphate aldolase activity; Potency, µM (top dose mostly 59.6 µM), usual class: inhibitors; purified Giardia FBPA; A8B2U2; AID 2451; 290,000 tested, 0.71% active; note: nearly all actives have a fitted effect of over 55% in size
Target sequence (A8B2U2 whole entry, looked up): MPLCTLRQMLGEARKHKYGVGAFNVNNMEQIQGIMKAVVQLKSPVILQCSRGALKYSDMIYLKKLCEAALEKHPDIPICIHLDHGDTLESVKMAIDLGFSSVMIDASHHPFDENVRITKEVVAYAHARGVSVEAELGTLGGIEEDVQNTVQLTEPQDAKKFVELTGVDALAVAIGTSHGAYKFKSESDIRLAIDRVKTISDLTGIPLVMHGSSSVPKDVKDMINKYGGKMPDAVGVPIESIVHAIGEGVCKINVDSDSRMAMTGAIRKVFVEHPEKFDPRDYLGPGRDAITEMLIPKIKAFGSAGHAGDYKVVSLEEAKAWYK
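40 nM FBPA preincubated 10 min at RT with compound (up to 57.5 uM final), then substrate plus GAPDH/TPI/NAD/arsenate coupling and diaphorase/resazurin added. Fluorescence read after 20 min at RT, 525/598 nm.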
A number is an active result; 0 = inactive; ? = inconclusive; - = no result given; + = active, no number. Unless noted, calls come from the whole dose curve; as a rule, active = well fitted curve in the direction sought with a large enough effect; inconclusive = small, poorly fitted or top-dose-only effect, or another doubt; inactive = no such curve, though single readings can be large; an effect the other way counts as inactive or inconclusive.

SMILES	NS1 function inh	Pf growth 48h	CHX counter	Pf growth 96h	Shiga toxin inh	Giardia FBPA inh
COc1cc(-c2noc(C)c2C#CC2(N)CCCCC2)cc(OC)c1OC	0	?	0	1.9µM	0	0
O=C1NC(=Nc2ccccc2)S/C1=C\c1cccs1	0	0	45	0	89	0
Oc1ccc2ccccc2c1N=Nc1ccccc1F	0	0	0	?	0	?
Cc1ccc(N/N=C2/CCCNC2=O)cc1	0	0	0	0	0	0
COc1cccc(OCc2cc(C(=O)N3CCN(c4ccccc4OC)CC3)no2)c1	0	0	29	0	70	0
CCc1ccc(N2C(=O)CC(N3CCN(Cc4ccc5c(c4)OCO5)CC3)C2=O)cc1 (stereo not given)	0	0	0	0	0	0
Nc1ccc2oc(-c3cccc(Br)c3)nc2c1	0	0	43	0	0	0
CCOC(=O)/C(C#N)=C\c1cn(C)c2ccccc12	0	0	0	0	0	0
Cc1nc(=S)c2c([nH]1)-c1ccccc1CC21CCCCC1	0	?	0	?	0	0
NC(=O)C1CCN(c2nc(-c3ccc(Cl)cc3)cs2)CC1	-	?	-	0	-	-
COc1ccc(Nc2oc(COc3ccc(OC)cc3)nc2C#N)cc1	0	?	0	0	0	0
O=C(/C=C\Nc1ccccn1)c1ccc(Cl)cc1	0	0	32.5	0	75.3	0
CCOC(=O)C1CCN(c2cc(=O)n(C3CCCCC3)c(=O)[nH]2)CC1	0	2.9µM	0	0	0	0
Cc1noc(/C=C/N(C)C)c1S(=O)(=O)N(C)Cc1ccc(F)cc1	?	0	0	?	0	0
CCCNC(=O)NS(=O)(=O)c1ccc(Cl)cc1	0	0	0	0	0	0
COc1ccc(Cc2nc3ccccc3n2C)cc1	-	0	0	0	0	0
OC[C@H]1OC(Nc2ccc(N=Nc3ccccc3)cc2)[C@@H](O)[C@@H](O)[C@@H]1O (stereo not given in full)	0	0	37	0	112	0
CSCC[C@@H](C(=O)O)N1Cc2ccccc2C1=O	0	-	0	?	0	?
CC(=O)OC1C[C@H](O[C@@H]2C(O)C[C@H](O[C@@H]3C(O)C[C@@H](OC4CC[C@]5(C)C(CCC6C5CC(O)[C@@]5(C)C(C7=CC(=O)OC7)CC[C@@]65O)C4)OC3C)OC2C)O[C@H](C)[C@H]1O[C@H]1OC(CO)C(O)C(O)C1O (stereo not given in full)	-	8.5µM	-	4.8µM	-	0
Cc1cc(C)cc(Oc2ccc(N)cc2)c1	0	0	0	11.7µM	0	0
Cc1ccc(NC(=O)Nc2ccc(Cl)cc2)c(Br)c1	0	0	28	0	+	0
O=C(/C=C/c1ccc2c(c1)OCCO2)c1ccccc1	0	0	42.2	0	74.2	0
CCOC(=O)c1cc(NC(=O)CC(C)(C)CC(=O)O)ccc1N1CCCCC1	0	0	0	?	0	0
CC(=O)c1ccc(N2CCN(c3ccnc4cc(Cl)ccc34)CC2)cc1	0	10µM	0	6.6µM	0	0
COc1ccc(CN2CCNCC2)cc1	0	0	0	0	0	0
SMILES	NS1 function inh	Pf growth 48h	CHX counter	Pf growth 96h	Shiga toxin inh	Giardia FBPA inh
COc1ccc(CCNC(=O)c2noc3c2CCCC3)cc1OC	0	0	9.1	?	0	0
COc1cc(C(=O)Nc2ccc(C)cc2)c(-n2cnnn2)cc1OC	0	0	0	?	0	0
Cc1ccc(C)c(NC(=O)/C(C#N)=C/c2cn(CC(=O)NCc3ccco3)c3ccccc23)c1	0	0	0	14.7µM	0	0
Cc1cccnc1NC(=O)CNC(=O)c1ccccc1	-	0	-	0	-	-
CCc1nnc(NC(=O)CSc2nnc(C(C)NC(=O)c3ccccc3)n2C)s1 (stereo not given)	0	0	0	0	0	0
COc1ccccc1C(CNC(=O)CNC(=O)c1ccc(C)c(C)c1)N1CCCC1 (stereo not given)	-	0	-	?	-	-
O=[N+]([O-])/C(C(Cl)=C(Cl)Cl)=C1\Nc2ccccc2O1	0	0	17.2	0	70.5	?
CC(C)CCNC(=O)C(c1ccncc1)N(C(=O)Cn1nnc(-c2ccc(F)cc2)n1)c1ccccc1F (stereo not given)	-	?	0	6.6µM	0	0
CCC(C)(C)C(=O)Nc1cccc(Cl)c1C	-	0	0	?	0	0
COc1ccc(NS(=O)(=O)c2cccc(C(=O)NCC(c3ccc(F)cc3)N3CCOCC3)c2)cc1 (stereo not given)	0	?	0	?	0	0
Cc1noc(C)c1C(=O)N1CCC2(CC1)CN(C(=O)Nc1cccc(F)c1)C2	-	-	-	-	-	0
COc1cc(CN2CC(=O)N(c3ccc(C)c(Cl)c3)C2=S)cc(OC)c1OC	0	2.1µM	0	0	0	0
Cc1ccc(-n2ccc(=O)c(C(=O)Nc3ccc(S(=O)(=O)Nc4nccs4)cc3)n2)cc1	0	0	0	?	0	0
COc1ccc(/C=C2\CCc3c2nc2ccccc2c3C(=O)O)cc1OC	0	0	0	0	0	0
CCOc1ccccc1N1CCN(CC(=O)N(C2CCCC2)C2CCS(=O)(=O)C2)CC1 (stereo not given)	-	0	-	0	-	-
Cc1cc2c(=O)oc(-c3ccccc3Br)nc2s1	0	0	0	0	0	0
CC1CCCCC12NC(=O)N(CC(=O)NCc1ccco1)C2=O (stereo not given)	-	0	-	0	-	-
COc1ccc(NC(=O)c2cccc(OS(=O)(=O)N(C)C)c2)cc1	0	0	44.0	0	105.2	0
CCN(C(=O)c1ccc(NC(=O)c2ccco2)cc1)c1ccccc1	0	?	0	9.3µM	0	-
C=CCN1C(=O)C(Cc2ccc(OC)cc2)S/C1=N/N=C/c1ccco1 (stereo not given)	0	9.3µM	0	?	0	0
COc1ccc(Nc2nc(-c3sc(NC(C)=O)nc3C)cs2)cc1	0	-	0	10µM	0	0
Cc1cccc(N/C=C/C(=O)c2ccc(Cl)cc2)c1	0	0	34.5	0	87.6	0
COc1ccc(-c2noc(-c3ccc(Cl)cc3)n2)cc1	0	0	24.9	?	48.4	0
Cc1cc(Nc2cccc(Cl)c2)n2ncnc2n1	0	0	0	1.65µM	0	0
COc1cc2c3c(c1)c(N=NC(N)=S)c(O)n3C(C)(C)C=C2C	0	10µM	0	6.6µM	0	0
CS(=O)(=O)c1cccc(-c2nnc(NC(=O)c3ccc(S(=O)(=O)N4CCCC4)cc3)o2)c1	-	?	-	13µM	-	-
CS(=O)c1ccc(-c2nc(-c3ccc(F)cc3)c(-c3ccncc3)[nH]2)cc1 (stereo not given)	-	-	-	-	-	0
COc1ccc2c(c1)CN([C@H](C)[C@@H]1CC[C@@H]3[C@H]4CC[C@H]5C[C@@H](O)CC[C@@]5(C)[C@H]4CC[C@]31C)CO2	0	-	-	-	-	-
CCOC(=O)N1CCN(C(=O)COC(=O)CSc2ccc([N+](=O)[O-])cc2)CC1	-	0	-	0	-	-
CCN(CCNC(=O)CN1CCN(Cc2ccc(Cl)cc2)C1=O)c1ccccc1	0	-	0	?	0	0

Screening results as filed in PubChem.
